The nature of experiment [1]: compounds binding Alexa647 anti-His antibody – biochemical, small-molecule microarray, 635 nm fluorescence, artefact control for SMM control protein annotation, primary screen (AID 1128).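 Also: score merges feature fluorescence with signal-to-noise for each printed compound spot.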 Conditions: higher = more signal.
For experiment [2], the system named is Human papillomavirus type 1a E7 protein (residues 1-88). The experiment can be described thus: HPV1a E7 small-molecule binders, primary screen, biochemical, small-molecule microarray, residues 1-88, 635 nm (AID 1129). Conditions: small-molecule microarray binding, fluorescence 635 nm; higher = more signal.
Experiment [3] concerns the target Focal adhesion kinase 1 (Homo sapiens) (UniProt Q05397). Kind of experiment: PTK2 protein binding on printed compound slides – biochemical, small-molecule microarray, 635/667 nm fluorescence, BSA, DTT, primary screen (AID 1130).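 Also: composite of spot emission at 667 nm and signal to noise over triplicate slides.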 Particulars: 635 nm fluorescence, higher = more signal.
Experiment [4] relates to Fibrinogen (Alexa647-labelled). Kind of experiment: Alexa647-fibrinogen binding to printed small molecules – biochemical, small-molecule microarray, 635/667 nm fluorescence, artefact control for SMM control-protein annotation, profiling panel (AID 1131).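 Also: z-score merges 667 nm fluorescence with per-spot signal-to-noise over triplicate slides.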 Conditions: fibrinogen-A647 binding fluorescence, higher = more signal.
In experiment [5] the target is Follistatin (Homo sapiens) (UniProt P19883). The experiment can be described thus: FST protein binding to printed compounds – biochemical, small-molecule microarray, 635/667 nm fluorescence, primary screen (AID 1132). Particulars: 635 nm fluorescence, higher = more signal.
Follistatin (Homo sapiens), sequence (P19883 whole entry, looked up): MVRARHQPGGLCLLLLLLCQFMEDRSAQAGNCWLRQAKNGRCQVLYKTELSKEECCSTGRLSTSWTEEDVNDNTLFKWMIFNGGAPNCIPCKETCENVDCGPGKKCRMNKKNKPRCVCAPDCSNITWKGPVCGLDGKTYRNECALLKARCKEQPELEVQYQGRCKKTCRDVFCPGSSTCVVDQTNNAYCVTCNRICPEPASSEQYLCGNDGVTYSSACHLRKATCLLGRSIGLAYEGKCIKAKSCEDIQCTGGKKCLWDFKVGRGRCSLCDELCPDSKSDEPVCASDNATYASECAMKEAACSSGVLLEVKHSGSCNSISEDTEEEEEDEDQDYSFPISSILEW
Experiment [6] has as its target Fibroblast growth factor 2 (Homo sapiens) (UniProt P09038). The experiment can be described thus: basic fibroblast growth factor binding to printed compounds – biochemical, small-molecule microarray, 635/667 nm fluorescence, primary screen (AID 1133). Conditions: FGF2, fluorescence 635/667, higher = more signal.
A short description of experiment [7]: JC-1 mitochondrial potential readout, lung cancer cells – cell-based, A549, JC-1 fluorescence, basal, 24 h, 100 nL, profiling panel (AID 1138).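 Also: A549 lung adenocarcinoma cells under basal conditions with no added stimulus; test concentration not given here.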 Conditions: higher = more signal.
The subject of experiment [8] is Lefty1. The experiment can be described thus: Lefty1 protein binding to printed compounds – biochemical, small-molecule microarray, 635/667 nm fluorescence, primary screen (AID 1139). Particulars: fluorescence 635/667, higher = more signal.
For experiment [9], the system named is wheat germ agglutinin (Triticum aestivum), Alexa647-labelled. Kind of experiment: Alexa647-WGA lectin binding to printed small molecules – biochemical, small-molecule microarray, 635/667 nm fluorescence, artefact control for SMM control-protein annotation, profiling panel (AID 1140).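 Also: score merges 667 nm feature emission with signal to noise over triplicate slides.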 Conditions: WGA-A647 binding, 635 nm fluorescence, higher = more signal.
For experiment [10], the target named is Luciferin 4-monooxygenase (Photinus pyralis) (UniProt P08659). The experiment can be described thus: inhibition of purified Photinus pyralis luciferase – biochemical, luminescence, purified enzyme, 2006 set, primary screen (AID 1141).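 Also: cell-free assay with purified firefly luciferase at 100 ng per well in PBS; test concentration not given here.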 Particulars: purified firefly luciferase, SteadyGlo luminescence, 30 min; higher = more signal, called active from +8 up or from −8 down.
Luciferin 4-monooxygenase (Photinus pyralis), sequence (P08659 whole entry, looked up): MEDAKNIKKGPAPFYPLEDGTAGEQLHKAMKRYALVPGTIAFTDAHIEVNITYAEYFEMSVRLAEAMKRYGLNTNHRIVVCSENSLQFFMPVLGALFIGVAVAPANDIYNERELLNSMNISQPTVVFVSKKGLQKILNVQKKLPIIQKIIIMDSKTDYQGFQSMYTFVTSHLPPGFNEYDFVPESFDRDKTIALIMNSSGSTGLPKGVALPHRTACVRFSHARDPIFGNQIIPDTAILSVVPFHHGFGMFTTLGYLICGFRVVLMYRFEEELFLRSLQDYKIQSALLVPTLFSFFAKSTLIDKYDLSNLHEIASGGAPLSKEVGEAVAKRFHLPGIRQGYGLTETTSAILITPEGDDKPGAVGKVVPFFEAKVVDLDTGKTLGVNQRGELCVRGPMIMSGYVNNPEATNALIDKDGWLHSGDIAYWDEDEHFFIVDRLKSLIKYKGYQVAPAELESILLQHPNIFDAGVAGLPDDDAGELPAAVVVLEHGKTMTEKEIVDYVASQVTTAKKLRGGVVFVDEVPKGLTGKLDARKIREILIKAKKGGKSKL

Experiment [11] relates to Wnt5a (protein binding on small-molecule microarray). Kind of experiment: small molecules binding Wnt5a protein – biophysical, small-molecule microarray, 635/667 nm fluorescence, primary screen (AID 1142).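 Also: fluorescence read at 667 nm with signal to noise per printed feature.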 Conditions: 635 nm fluorescence, higher = more signal.
Experiment [12] can be described thus: ATP-based viability of Huh7 replicon cells – cell-based, CellTiter-Glo luminescence, basal, 48 h, cytotoxicity control for HCV replication inhibitor project, primary screen (AID 1143).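 Also: Huh7 hepatoma cells carrying a hepatitis C replication reporter with no stimulus; test concentration not given here.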 Conditions: higher = more signal, called active from +8 up or from −8 down.
Experiment [13] is described as follows: Pseudomonas biofilm growth suppression – PAO1 strain, BacTiter-Glo luminescence, LB-PBS, primary screen (AID 1144). Conditions: P. aeruginosa PAO1 biofilm, 12 h, higher = more signal.
A short description of experiment [14]: basal CRE-LacZ reporter activity in PC12 – cell-based, unstimulated, primary screen (AID 1145). Conditions: no forskolin, luminescence, 4.5 h, higher = more signal, called active from +8 up or from −8 down.
The nature of experiment [15]: forskolin-driven CRE-LacZ activity in PC12 – cell-based, CRE-LacZ reporter, forskolin-stimulated, primary screen (AID 1146).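 Also: PC12 cells with 6xCRE LacZ reporter stimulated by forskolin 10 µM; beta-galactosidase reporter signal reflecting CREB driven transcription.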 Conditions: luminescence, 4.5 h, higher = more signal, called active from +8 up or from −8 down.
Experiment [16] concerns the target Streptavidin (Streptomyces avidinii) (UniProt P22629). Kind of experiment: compounds binding control protein streptavidin – biophysical, small-molecule microarray, 635/667 nm fluorescence, artefact control for SMM compound annotation, primary screen (AID 1147).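 Also: signal reflects streptavidin binding to arrayed compounds as a control protein.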 Conditions: higher = more signal.
A short description of experiment [17]: probe aInhba binding on compound microarray – biochemical, small-molecule microarray, 635/667 nm fluorescence, primary screen (AID 1148).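 Also: score merges 667nm spot fluorescence with signal-to-noise for antibody binding to printed compounds.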 Particulars: higher = more signal.
The target in experiment [18] is Torsin-1A (Homo sapiens) (UniProt O14656). Kind of experiment: TOR1A wild-type binding on microarray – cell lysate, small-molecule microarray, lysate, 635/667 nm, primary screen (AID 1149). Particulars: COS7 hTOR1A-WT lysate, 635 nm fluorescence, higher = more signal.
Torsin-1A (Homo sapiens), sequence (O14656 whole entry, looked up): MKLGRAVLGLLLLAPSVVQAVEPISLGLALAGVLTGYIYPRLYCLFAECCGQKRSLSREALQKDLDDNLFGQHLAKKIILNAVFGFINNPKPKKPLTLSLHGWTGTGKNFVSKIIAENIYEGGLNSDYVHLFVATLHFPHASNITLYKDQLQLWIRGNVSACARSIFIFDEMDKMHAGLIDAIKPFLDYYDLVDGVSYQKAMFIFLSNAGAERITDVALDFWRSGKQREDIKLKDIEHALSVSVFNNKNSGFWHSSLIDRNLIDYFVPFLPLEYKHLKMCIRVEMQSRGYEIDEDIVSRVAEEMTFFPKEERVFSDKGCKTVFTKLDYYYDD
The target is the same in experiment [19]. The experiment can be described thus: torsin A mutant lysate binding on microarrays – cell lysate, small-molecule microarray, COS7 lysate, 635/667 nm fluorescence, primary screen (AID 1150).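 Also: score pools 667 nm emission and signal to noise measuring lysate protein binding.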 Conditions: COS7 hTOR1A mutant lysate, 635 nm fluorescence, higher = more signal.
The subject of experiment [20] is Sonic hedgehog protein (Shh). The experiment can be described thus: Sonic hedgehog microarray binding compounds – biochemical, small-molecule microarray, 635/667 nm fluorescence, primary screen (AID 1151).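 Also: Shh protein binding to compounds spotted on small-molecule microarray slides; score combines spot fluorescence intensity with signal-to-noise across triplicate slides.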 Conditions: 635 nm fluorescence, higher = more signal.

Calls of active or inactive are those of the source. Unless noted, no rule for the calls is given here.

Fibroblast growth factor 2 (Homo sapiens), sequence (P09038 whole entry, looked up): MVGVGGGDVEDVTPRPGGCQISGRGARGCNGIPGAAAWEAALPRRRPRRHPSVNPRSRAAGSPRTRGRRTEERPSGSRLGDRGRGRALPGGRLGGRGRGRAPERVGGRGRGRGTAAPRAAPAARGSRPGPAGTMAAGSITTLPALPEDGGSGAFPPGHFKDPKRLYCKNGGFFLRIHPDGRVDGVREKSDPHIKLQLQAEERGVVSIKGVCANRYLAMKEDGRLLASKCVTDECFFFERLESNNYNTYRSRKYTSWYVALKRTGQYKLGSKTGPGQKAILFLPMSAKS
Streptavidin (Streptomyces avidinii), sequence (P22629 whole entry, looked up): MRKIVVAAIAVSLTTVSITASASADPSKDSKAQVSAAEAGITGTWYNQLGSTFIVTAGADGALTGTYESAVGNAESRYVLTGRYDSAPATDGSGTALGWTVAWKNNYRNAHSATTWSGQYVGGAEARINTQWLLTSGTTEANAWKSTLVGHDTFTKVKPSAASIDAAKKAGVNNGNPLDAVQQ
Focal adhesion kinase 1 (Homo sapiens), sequence (Q05397 whole entry, looked up): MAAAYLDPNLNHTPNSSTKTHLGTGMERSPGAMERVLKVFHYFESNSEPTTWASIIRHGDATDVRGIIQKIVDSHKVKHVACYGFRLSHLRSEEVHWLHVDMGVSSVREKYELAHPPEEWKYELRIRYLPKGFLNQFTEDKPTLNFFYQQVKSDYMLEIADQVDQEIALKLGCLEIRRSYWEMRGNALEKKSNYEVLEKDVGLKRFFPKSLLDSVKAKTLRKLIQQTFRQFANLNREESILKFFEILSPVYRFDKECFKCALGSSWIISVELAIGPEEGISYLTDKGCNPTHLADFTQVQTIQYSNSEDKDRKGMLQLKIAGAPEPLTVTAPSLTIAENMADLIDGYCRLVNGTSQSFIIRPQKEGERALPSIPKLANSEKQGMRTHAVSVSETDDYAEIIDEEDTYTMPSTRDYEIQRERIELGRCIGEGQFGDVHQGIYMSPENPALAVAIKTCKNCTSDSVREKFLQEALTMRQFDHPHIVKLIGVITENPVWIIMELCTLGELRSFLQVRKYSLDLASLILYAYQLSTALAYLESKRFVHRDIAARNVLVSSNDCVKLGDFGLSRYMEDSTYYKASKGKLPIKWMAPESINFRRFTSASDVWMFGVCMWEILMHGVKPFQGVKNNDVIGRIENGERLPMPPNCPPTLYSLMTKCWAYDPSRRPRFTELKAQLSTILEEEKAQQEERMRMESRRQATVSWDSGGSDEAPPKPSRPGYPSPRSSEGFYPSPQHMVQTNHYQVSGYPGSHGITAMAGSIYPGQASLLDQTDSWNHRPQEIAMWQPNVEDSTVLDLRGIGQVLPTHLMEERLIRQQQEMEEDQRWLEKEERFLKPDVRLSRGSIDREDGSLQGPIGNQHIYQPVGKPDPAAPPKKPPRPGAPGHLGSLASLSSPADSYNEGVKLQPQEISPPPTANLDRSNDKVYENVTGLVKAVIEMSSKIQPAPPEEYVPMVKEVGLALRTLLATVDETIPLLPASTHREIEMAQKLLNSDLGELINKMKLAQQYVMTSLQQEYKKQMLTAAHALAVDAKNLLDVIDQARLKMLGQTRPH

`O=C1C2C=CC(C(O)c3cc(C(F)(F)F)cc(C(F)(F)F)c3)N(Nc3ccc([N+](=O)[O-])cc3)C2C(=O)N1c1ccccc1` (stereo not given): the composite z-score in experiment [1] is 0.338; in [2] it was 1.24; in experiment [3], 0.681; in [4], 1.02; in experiment [5], 1.05; in [6], 0.4. Further, the composite z-score in experiment [8] came out at 0.953; in [9], 0.599; in experiment [11], 0.553; in [16], 1.02; in experiment [17], 0.358; in experiment [18] it was 0.621. Moreover, the composite z-score in [19] worked out at 0.428; in [20], 0.74. Besides, the z-score is -0.953 in experiment [7]; 0.833 (inactive) in experiment [10]; -4.58 (inactive) in experiment [12]; -0.0376 (inactive) in experiment [13]; 1.63 (inactive) in experiment [14]; -0.303 (inactive) in experiment [15].

Turning to `O=C1OCC=C[C@H]2OC34C=CCN(c5ccc(Cl)cc5)C(=O)[C@H]3N(CCCCCO)C(=O)[C@@H]4[C@@H]12` (stereo not given in full), the composite z-score is 3.93 in experiment [1]; -0.434 in experiment [2]; 0.0336 in experiment [3]; -0.825 in experiment [4]; -1.03 in experiment [5]; -0.994 in experiment [6]. Also, the composite z-score was -1.52 in [8]; -0.519 in experiment [9]; -0.391 in experiment [11]; -1.18 in [16]; -0.128 in experiment [17]; 0.172 in experiment [18]. Moreover, the composite z-score in experiment [19] is 2.22; in experiment [20] it was -0.695. Also, the z-score in experiment [7] is 0.731; in [10], -0.232 (inactive); in experiment [12], -0.116 (inactive); in experiment [13] it was 1.73 (inactive); in experiment [14], 0.183 (inactive); in [15], 0.168 (inactive).

With `[N-]=[N+]=NCc1ccccc1[C@H]1OC(c2ccc(OCCCO)cc2)=N[C@@]1(CCS(=O)(=O)c1ccccc1)C(N)=O`, the composite z-score in experiment [1] stood at 2.08; in experiment [2], 1.18; in experiment [3], 0.238; in experiment [4], 1; in [5], 1.18; in experiment [6] it was 1.26. Further, the composite z-score in [8] was -0.456; in [9], 1.16; in experiment [11], 0.524; in experiment [16], 1.8; in [17], 0.182; in experiment [18], 1.87. Also, the composite z-score in [19] is 1.76; in experiment [20], -0.384. Further, the z-score in [7] was -1.14; in experiment [10], -3.95 (inactive); in [12], -0.0602 (inactive); in [13] it was 0.456 (inactive); in [14], -0.678 (inactive); in [15] it was 0.237 (inactive).

With `COc1ccccc1CN1C(=O)c2ccccc2[C@@H](C(=O)NC(C)C)[C@@H]1c1ccc(CO)cc1`, the composite z-score in experiment [1] stood at 1.73; in [2], 1.15; in experiment [3], 0.476; in experiment [4] it was 1.01; in experiment [5], 1.33; in experiment [6], 1.32. For the same molecule, the composite z-score in experiment [8] was 0.456; in experiment [9], 0.112; in experiment [11], 0.428; in experiment [16], 0.131; in experiment [17], 0.46; in experiment [18], -0.0764. The composite z-score turned out to be 0.0096 in experiment [19] and 1.84 in experiment [20]. Besides, the z-score in experiment [7] is 1.43; in experiment [10], -0.586 (inactive); in [12] it was -0.486 (inactive); in experiment [13] it was 0.464 (inactive); in experiment [14], -0.735 (inactive); in experiment [15], -0.784 (inactive).

In the case of `CC(C)C(CO)N1C(=O)[C@]2(C)C3C(=O)OCCC/C=C\[C@H]3OC23C=CCN(c2ccc(Cl)cc2)C(=O)[C@@H]13` (stereo not given in full), the composite z-score was -0.0262 in experiment [1]; -0.456 in experiment [2]; 0.118 in [3]; -0.809 in [4]; -0.223 in experiment [5]; -0.815 in experiment [6]. The composite z-score is 0.211 in [8]; -0.367 in experiment [9]; -0.269 in experiment [11]; -0.476 in [16]; -0.128 in [17]; -1.47 in experiment [18]. The composite z-score in [19] was -0.856; in [20] it was 0.279. The z-score is 0.612 in experiment [7]; -0.657 (inactive) in [10]; -0.199 (inactive) in [12]; 1.25 (inactive) in [13]; -0.358 (inactive) in [14]; 1.11 (inactive) in experiment [15].
